Measured values published in PubChem BioAssay (NCATS).
Several values for one entry are separate records, joined by “and”; a condition that tells them apart may be missing. Equal values may be shown once. Results filed as inconclusive are left out. Entries that show only a call come without a potency. Activity calls are given as the source filed them. Unless noted, calls follow the shape of the full dose curve.

Legend:
[1] = qHTS for Inhibitors of the Functional Ribonucleoprotein Complex (vRNP) of Lassa (LASV) Arenavirus: LASV Primary Screen - GLuc reporter signal (AID 1347082; calls by dose curve; tested in HEK293 reporter line; also: nearly all actives have a fitted effect of over 60% in size; also: potency is read from the fitted curve at half-maximal effect)
[2] = qHTS for Inhibitors of the Functional Ribonucleoprotein Complex (vRNP) of Lassa (LASV) Arenavirus: Viability assay - alamar blue signal for LASV Primary Screen (AID 1347083; calls by dose curve; tested in HEK293 reporter line; also: nearly all actives have a fitted effect of over 80% in size; also: potency is read from the fitted curve at half-maximal effect)
[3] = qHTS for Inhibitors of the Functional Ribonucleoprotein Complex (vRNP) of Lymphocytic Choriomeningitis Arenaviruses (LCMV): Viability assay - alamar blue signal for LCMV Primary Screen (AID 1347085; calls by dose curve; tested in HEK293 reporter line; also: nearly all actives have a fitted effect of over 80% in size; also: potency is read from the fitted curve at half-maximal effect)
[4] = target: Nucleoprotein (Lymphocytic choriomeningitis virus (strain Armstrong)) (UniProt P09992); test: qHTS for Inhibitors of the Functional Ribonucleoprotein Complex (vRNP) of Lymphocytic Choriomeningitis Arenaviruses (LCMV): LCMV Primary Screen - GLuc reporter signal (AID 1347086); also: nearly all actives have a fitted effect of over 70% in size; also: potency is read from the fitted curve at half-maximal effect
[5] = Primary qHTS for inhibitors of SARS-S pseudo-typed particle cell entry (AID 1479145); also: nearly all actives have a fitted effect of over 45% in size
[6] = Primary qHTS for Huh7 cytotoxicity: counterscreen for inhibitors of MERS-S pseudotyped particle cell entry (AID 1479147); conditions: outcome: dose series up to 57.1 µM unless noted
[7] = Primary qHTS for inhibitors of MERS-S pseudo-typed particle cell entry (AID 1479149); also: nearly all actives have a fitted effect of over 60% in size
[8] = Primary qHTS for Vero E6 cytotoxicity: counterscreen for inhibitors of SARS-S pseudo-typed particle cell entry (AID 1479150); conditions: outcome: dose series up to 57.1 µM unless noted
[9] = Cytotoxicity counterscreen for inhibitors of SARS-CoV-2 cell entry (AID 1645845); also: nearly all actives have a fitted effect of over 50% in size
Summary of the method: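 HEK293-ACE2 cells (Expi293F stably expressing human ACE2) seeded overnight, then compound for 1 h plus 48 h at 37C. Viability as ATP content by luminescence; normalized to wells with cells and media-only wells.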

[10] = Primary qHTS to identify inhibitors of SARS-CoV-2 cell entry (AID 1645846); conditions: activity change, negative = inhibition: at 57.1 µM (top of the series) unless noted; also: nearly all actives have a fitted effect of over 45% in size
Summary of the method: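 Using luciferase-reporting pseudoviruses carrying Wuhan-Hu-1 spike, the screen tracks entry into stably ACE2-expressing cells over 48 hr. Activity is expressed relative to spike particles versus particles lacking any fusion protein.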

CRL-7250 = normal cell line; test: qHTS assay to identify novel small-molecules to repurpose for Merkel cell carcinoma treatment (AID 1296009; active = well fitted inhibition curve with a large enough effect; also: nearly all actives have a fitted effect of over 60% in size); conditions: MCC and control cell lines, CellTiter-Glo viability, 72 h; series mostly up to 92 µM
Summary of the method: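 Cells were treated for 72 hr at 37 degree celsius with compounds in 8- or 11-point dose response. Viability was read by CellTiter-Glo luminescence, normalized to no-cell (cytotoxicity) and DMSO controls.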

[11] = Confirmatory qHTS for VERO E6 Cytotoxicity Assay: Counterscreen for SARS-CoV-2 CPE Assay (AID 1508605); also: nearly all actives have a fitted effect of over 60% in size
[12] = Confirmatory qHTS for activators (rescue) of SARS-CoV-2 Cytopathic Effect (CPE) (AID 1508606); also: nearly all actives have a fitted effect of over 70% in size
[13] = qHTS profiling of the MIPE4 collection as inhibitors of Plasmodium falciparum (3D7) proliferation (AID 743344; call rule not given here); conditions: P. falciparum 3D7 in erythrocytes, SYBR Green DNA fluorescence, 72 h; at 28.5 µM (top of the series) unless noted
Summary of the method: (§1)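 Erythrocytes infected with P. falciparum (0.3% parasitemia, 2.5% hematocrit) incubated with compounds 72 h at 37 C, 5% CO2. Lysis with saponin/Triton buffer containing SYBR Green I, overnight at room temperature in the dark; DNA fluorescence (485/535 nm) normalised to 0.29 uM artemisinin and DMSO.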

[14] = qHTS profiling of the MIPE4 collection as inhibitors of Plasmodium falciparum (DD2) proliferation (AID 743345; call rule not given here); conditions: P. falciparum Dd2 in erythrocytes, SYBR Green DNA, 72 h; at 28.5 µM (top of the series) unless noted
Summary of the method: as §1

Nucleoprotein (Lymphocytic choriomeningitis virus (strain Armstrong)), sequence (P09992 whole entry, looked up): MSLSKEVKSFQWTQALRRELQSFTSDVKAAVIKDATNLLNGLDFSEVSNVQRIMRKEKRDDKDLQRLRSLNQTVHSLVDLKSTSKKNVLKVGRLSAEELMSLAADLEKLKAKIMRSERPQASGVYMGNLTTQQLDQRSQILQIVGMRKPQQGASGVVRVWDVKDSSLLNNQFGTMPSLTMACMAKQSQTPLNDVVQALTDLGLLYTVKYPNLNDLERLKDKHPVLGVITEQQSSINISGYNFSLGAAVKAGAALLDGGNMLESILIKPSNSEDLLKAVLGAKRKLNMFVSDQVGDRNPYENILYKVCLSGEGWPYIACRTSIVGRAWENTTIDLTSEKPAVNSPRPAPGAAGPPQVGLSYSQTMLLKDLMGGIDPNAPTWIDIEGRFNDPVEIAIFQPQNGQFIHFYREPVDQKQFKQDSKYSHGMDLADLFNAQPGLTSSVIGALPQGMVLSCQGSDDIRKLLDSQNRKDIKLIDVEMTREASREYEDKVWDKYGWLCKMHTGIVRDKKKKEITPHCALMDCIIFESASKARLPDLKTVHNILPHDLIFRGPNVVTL

Q: Which Potency [1] does the source give for `CCCCCCCCCC(=O)N[C@@H](Cc1c[nH]c2ccccc12)C(=O)N[C@H](CC(N)=O)C(=O)N[C@@H](CC(=O)O)C(=O)N[C@@H]1C(=O)NCC(=O)N[C@@H](CCCN)C(=O)N[C@@H](CC(=O)O)C(=O)N[C@H](C)C(=O)N[C@@H](CC(=O)O)C(=O)NCC(=O)N[C@H](CO)C(=O)N[C@@H]([C@@H](C)CC(=O)O)C(=O)N[C@@H](CC(=O)c2ccccc2N)C(=O)O[C@@H]1C` here?
A: inactive

Q: And the Potency [2]?
A: inactive

Q: What about the Potency [3] of the same molecule?
A: inactive

Q: What about the Potency [4] of the same molecule?
A: inactive

Q: What about the Potency [5] of the same molecule?
A: inactive

Q: And the outcome [6]?
A: inactive [at 26.4 µM]

Q: And the Potency [7]?
A: inactive

Q: What about the outcome [8] of the same molecule?
A: inactive

Q: What about the Potency [9] of the same molecule?
A: inactive

Q: What about the Potency [10] of the same molecule?
A: inactive

Q: What about the activity change, negative = inhibition [10] of the same molecule?
A: -32.9% [at 27.1 µM]

Q: And the Potency (CRL-7250)?
A: inactive

Q: Which results are given for `CCCCCCCCCCCCc1ccc(S(=O)(=O)Nc2nncs2)cc1`?
A: Potency [1]: inactive; Potency [2]: inactive; Potency [3]: inactive; Potency [4]: inactive; Potency [11]: inactive; Potency [12]: inactive; Potency [9]: inactive; activity change, negative = inhibition [10]: -14.7%; Potency (CRL-7250): inactive

Q: With `CC1COC2(CCN(c3nc(=O)c4cc(C(F)(F)F)cc([N+](=O)[O-])c4s3)CC2)O1` (stereo unspecified) as the molecule, how does the Potency [1] read?
A: inactive

Q: What about the Potency [2] of the same molecule?
A: inactive

Q: And the Potency [3]?
A: inactive

Q: What about the Potency [4] of the same molecule?
A: inactive

Q: What about the Potency [9] of the same molecule?
A: inactive

Q: What about the Potency (CRL-7250) of the same molecule?
A: inactive

Q: Which results are given for `CN1CCC(COc2cnc(-c3cccc(Cn4nc(-c5cccc(C#N)c5)ccc4=O)c3)nc2)CC1`?
A: Potency [1]: 5.44 µM (active); Potency [2]: 153 nM (active); Potency [3]: 61.1 nM (active); Potency [4]: 685 nM (active); Potency [9]: inactive; Potency (CRL-7250): inactive

Q: Which results are given for `O=C(O)CCn1c2c(c3ccccc31)C[C@H](NS(=O)(=O)c1ccc(F)cc1)CC2`?
A: Potency [1]: inactive; Potency [2]: inactive; Potency [3]: inactive; Potency [4]: inactive; Potency [5]: inactive; outcome [6]: inactive; Potency [7]: inactive; outcome [8]: inactive; Potency [9]: inactive; activity change, negative = inhibition [10]: -25.2% and -23.3%; Potency (CRL-7250): inactive

Q: For `C=CC1=C(C(=O)O)N2C(=O)[C@@H](NC(=O)C(=NO)c3csc(N)n3)[C@H]2SC1`, which Potency [1] is on record?
A: inactive

Q: What about the Potency [2] of the same molecule?
A: inactive

Q: And the Potency [3]?
A: inactive

Q: And the Potency [4]?
A: inactive

Q: What about the Potency (CRL-7250) of the same molecule?
A: inactive

Q: Which Potency [1] does the source give for `O=C(O)[C@H](CC(=O)N1C[C@@H]2CCCC[C@H]2C1)Cc1ccccc1` here?
A: inactive

Q: And the Potency [2]?
A: inactive

Q: What about the Potency [3] of the same molecule?
A: inactive

Q: And the Potency [4]?
A: inactive

Q: And the Potency (CRL-7250)?
A: inactive

Q: Which results are given for `c1ccc(CNc2nc(N3CCOc4ccccc43)nc3c2CCCC3)cc1`?
A: Potency [1]: inactive; Potency [2]: inactive; Potency [3]: inactive; Potency [4]: inactive; Potency [9]: inactive; Potency (CRL-7250): inactive

Q: With `C=CC[N+]1([C@H]2C[C@H]3[C@@H]4CC[C@H]5C[C@H](O)[C@@H](N6CCOCC6)C[C@]5(C)[C@@H]4CC[C@]3(C)[C@H]2OC(C)=O)CCCC1` as the molecule, how does the Potency [1] read?
A: inactive

Q: What about the Potency [2] of the same molecule?
A: inactive

Q: And the Potency [3]?
A: inactive

Q: What about the Potency [4] of the same molecule?
A: inactive

Q: What about the Potency (CRL-7250) of the same molecule?
A: inactive

Q: With `CC(=O)N[C@@H]1[C@H](O[C@@H]2c3ccc(c(Cl)c3)Oc3cc4cc(c3O[C@H]3O[C@H](CO)[C@@H](O)[C@H](O)[C@H]3NC(=O)CCCCCCCC(C)C)Oc3ccc(cc3Cl)C[C@H]3NC(=O)[C@H](N)c5ccc(O)c(c5)Oc5cc(O)cc(c5)[C@H](NC3=O)C(=O)N[C@H]4C(=O)N[C@H]3C(=O)N[C@@H]2C(=O)N[C@@H](C(=O)O)c2cc(O)cc(O[C@H]4O[C@H](CO)[C@@H](O)[C@H](O)[C@H]4O)c2-c2cc3ccc2O)O[C@H](CO)[C@@H](O)[C@@H]1O` as the molecule, how does the Potency [1] read?
A: inactive

Q: And the Potency [2]?
A: inactive

Q: And the Potency [3]?
A: inactive

Q: What about the Potency [4] of the same molecule?
A: inactive

Q: And the Potency (CRL-7250)?
A: inactive

Q: For `COc1ccc(C2(C#N)CCC(C(=O)O)CC2)cc1OC1CCCC1` (stereo unspecified), which parasite growth, % of DMSO control [13] is on record?
A: 91.7%

Q: What about the parasite growth remaining, % of DMSO control (lower = more inhibition) [14] of the same molecule?
A: 101%

Q: What about the Potency [1] of the same molecule?
A: inactive

Q: What about the Potency [2] of the same molecule?
A: inactive

Q: What about the Potency [3] of the same molecule?
A: inactive

Q: What about the Potency [4] of the same molecule?
A: inactive

Q: And the outcome [6]?
A: inactive

Q: What about the Potency [7] of the same molecule?
A: inactive

Q: What about the outcome [8] of the same molecule?
A: inactive

Q: And the Potency [9]?
A: inactive

Q: What about the Potency (CRL-7250) of the same molecule?
A: inactive
